A word on the residual activity: it is the signal under treatment as a percentage of the control signal.

Experimental findings from ChEMBL document CHEMBL2218924, “A broad activity screen in support of a chemogenomic map for kinase signalling research and drug discovery” (Biochem J, 2013) are described below.

Assay [1] deals with Ephrin type-A receptor 4 (Homo sapiens) (UniProt P54764). Particulars: at 1 µM; call rule not given here.
Assay [2] shares this target. Particulars: at 10 µM.
The target in assay [3] is Ephrin type-A receptor 5 (Homo sapiens) (UniProt P54756). Particulars: at 1 µM.
Ephrin type-A receptor 5 (Homo sapiens), sequence (P54756 whole entry): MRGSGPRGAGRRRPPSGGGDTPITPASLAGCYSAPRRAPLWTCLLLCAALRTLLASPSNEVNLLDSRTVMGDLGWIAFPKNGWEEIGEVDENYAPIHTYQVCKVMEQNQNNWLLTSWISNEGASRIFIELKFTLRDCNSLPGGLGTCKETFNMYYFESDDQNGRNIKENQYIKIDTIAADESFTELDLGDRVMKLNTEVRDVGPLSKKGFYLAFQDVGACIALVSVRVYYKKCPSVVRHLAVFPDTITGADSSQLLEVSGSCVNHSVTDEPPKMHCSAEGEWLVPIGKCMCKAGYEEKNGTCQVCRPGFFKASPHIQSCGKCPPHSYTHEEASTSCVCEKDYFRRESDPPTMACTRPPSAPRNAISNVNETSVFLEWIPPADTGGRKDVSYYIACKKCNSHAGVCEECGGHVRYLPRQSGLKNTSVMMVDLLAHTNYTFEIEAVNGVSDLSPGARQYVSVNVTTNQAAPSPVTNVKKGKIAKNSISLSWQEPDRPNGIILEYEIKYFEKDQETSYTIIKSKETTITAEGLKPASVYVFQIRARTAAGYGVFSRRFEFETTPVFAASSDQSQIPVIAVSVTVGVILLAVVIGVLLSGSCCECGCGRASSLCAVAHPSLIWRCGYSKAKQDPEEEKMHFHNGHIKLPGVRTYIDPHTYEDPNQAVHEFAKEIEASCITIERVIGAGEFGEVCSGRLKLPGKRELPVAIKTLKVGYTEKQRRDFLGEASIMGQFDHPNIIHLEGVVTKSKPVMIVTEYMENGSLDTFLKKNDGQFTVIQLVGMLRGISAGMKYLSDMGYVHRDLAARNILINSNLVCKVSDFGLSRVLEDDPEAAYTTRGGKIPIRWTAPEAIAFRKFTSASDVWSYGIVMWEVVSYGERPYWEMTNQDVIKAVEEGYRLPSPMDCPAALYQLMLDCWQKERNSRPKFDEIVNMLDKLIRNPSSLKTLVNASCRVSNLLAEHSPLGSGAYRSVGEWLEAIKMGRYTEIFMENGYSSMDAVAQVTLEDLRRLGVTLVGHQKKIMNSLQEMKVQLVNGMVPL
Assay [4] has the same target. The note with it: at 10 µM.
Assay [5] addresses T1, Ephrin type-B receptor 2 (Homo sapiens) (UniProt P29323).
T1 sequence (whole entry): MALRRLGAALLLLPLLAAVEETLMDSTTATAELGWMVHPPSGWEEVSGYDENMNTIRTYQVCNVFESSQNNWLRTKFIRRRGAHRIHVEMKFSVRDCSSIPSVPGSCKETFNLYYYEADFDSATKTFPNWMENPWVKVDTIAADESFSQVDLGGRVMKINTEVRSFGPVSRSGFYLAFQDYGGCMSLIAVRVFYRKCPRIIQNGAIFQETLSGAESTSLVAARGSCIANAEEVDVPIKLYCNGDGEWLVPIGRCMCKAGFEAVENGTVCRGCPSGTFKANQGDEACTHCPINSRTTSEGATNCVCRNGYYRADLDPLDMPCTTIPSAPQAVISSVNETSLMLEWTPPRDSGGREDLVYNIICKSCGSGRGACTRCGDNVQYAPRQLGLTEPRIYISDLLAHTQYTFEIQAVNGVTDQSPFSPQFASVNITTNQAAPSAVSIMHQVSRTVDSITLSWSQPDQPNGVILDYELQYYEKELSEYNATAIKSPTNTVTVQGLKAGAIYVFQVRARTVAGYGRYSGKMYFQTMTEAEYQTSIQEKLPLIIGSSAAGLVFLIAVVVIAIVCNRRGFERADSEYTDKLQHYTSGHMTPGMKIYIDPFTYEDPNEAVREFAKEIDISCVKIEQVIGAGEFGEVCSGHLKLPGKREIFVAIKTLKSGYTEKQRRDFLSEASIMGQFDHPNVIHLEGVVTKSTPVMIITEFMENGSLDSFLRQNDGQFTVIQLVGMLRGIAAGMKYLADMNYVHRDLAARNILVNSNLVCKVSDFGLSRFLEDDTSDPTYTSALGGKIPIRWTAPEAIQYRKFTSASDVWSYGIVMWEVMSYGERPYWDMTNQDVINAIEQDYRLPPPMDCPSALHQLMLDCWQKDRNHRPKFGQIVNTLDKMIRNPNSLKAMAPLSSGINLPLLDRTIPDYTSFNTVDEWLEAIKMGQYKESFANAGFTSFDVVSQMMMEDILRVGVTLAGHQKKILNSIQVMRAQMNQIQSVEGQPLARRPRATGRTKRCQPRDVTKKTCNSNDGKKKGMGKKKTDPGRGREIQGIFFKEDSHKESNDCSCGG
Particulars: at 10 µM.

In assay [6] the target is T2, Ephrin type-B receptor 3 (Homo sapiens) (UniProt P54753).
T2 sequence (whole entry): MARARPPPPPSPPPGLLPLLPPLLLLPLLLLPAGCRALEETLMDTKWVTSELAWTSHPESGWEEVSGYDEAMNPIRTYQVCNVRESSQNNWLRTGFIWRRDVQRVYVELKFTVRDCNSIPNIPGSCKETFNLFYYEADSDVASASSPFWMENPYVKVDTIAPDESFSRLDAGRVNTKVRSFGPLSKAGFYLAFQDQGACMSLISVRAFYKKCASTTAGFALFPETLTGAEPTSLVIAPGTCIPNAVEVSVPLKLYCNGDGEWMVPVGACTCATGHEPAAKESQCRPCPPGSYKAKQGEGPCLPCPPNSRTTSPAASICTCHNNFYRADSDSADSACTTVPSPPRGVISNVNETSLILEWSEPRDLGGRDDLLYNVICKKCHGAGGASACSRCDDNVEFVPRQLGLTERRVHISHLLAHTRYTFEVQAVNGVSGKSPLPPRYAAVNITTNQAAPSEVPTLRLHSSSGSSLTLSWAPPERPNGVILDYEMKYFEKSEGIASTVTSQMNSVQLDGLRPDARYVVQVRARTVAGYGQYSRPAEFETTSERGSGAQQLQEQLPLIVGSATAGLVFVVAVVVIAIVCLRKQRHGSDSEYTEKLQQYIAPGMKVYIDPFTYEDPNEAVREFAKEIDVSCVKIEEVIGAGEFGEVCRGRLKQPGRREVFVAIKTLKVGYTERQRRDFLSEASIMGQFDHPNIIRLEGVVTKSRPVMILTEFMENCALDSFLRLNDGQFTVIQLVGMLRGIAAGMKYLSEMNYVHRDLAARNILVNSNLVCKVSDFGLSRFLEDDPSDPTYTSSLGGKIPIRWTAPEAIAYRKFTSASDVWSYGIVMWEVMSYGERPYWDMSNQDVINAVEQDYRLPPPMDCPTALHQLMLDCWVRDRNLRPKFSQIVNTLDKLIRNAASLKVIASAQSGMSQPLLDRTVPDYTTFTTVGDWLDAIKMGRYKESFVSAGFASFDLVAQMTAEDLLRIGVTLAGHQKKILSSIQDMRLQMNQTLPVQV
The note with it: at 1 µM.

The target of assay [7] is T2, Ephrin type-B receptor 3 (Homo sapiens). The note with it: at 10 µM.
Assay [8] concerns the target T3, Ephrin type-B receptor 4 (Homo sapiens) (UniProt P54760).
T3 sequence (whole entry): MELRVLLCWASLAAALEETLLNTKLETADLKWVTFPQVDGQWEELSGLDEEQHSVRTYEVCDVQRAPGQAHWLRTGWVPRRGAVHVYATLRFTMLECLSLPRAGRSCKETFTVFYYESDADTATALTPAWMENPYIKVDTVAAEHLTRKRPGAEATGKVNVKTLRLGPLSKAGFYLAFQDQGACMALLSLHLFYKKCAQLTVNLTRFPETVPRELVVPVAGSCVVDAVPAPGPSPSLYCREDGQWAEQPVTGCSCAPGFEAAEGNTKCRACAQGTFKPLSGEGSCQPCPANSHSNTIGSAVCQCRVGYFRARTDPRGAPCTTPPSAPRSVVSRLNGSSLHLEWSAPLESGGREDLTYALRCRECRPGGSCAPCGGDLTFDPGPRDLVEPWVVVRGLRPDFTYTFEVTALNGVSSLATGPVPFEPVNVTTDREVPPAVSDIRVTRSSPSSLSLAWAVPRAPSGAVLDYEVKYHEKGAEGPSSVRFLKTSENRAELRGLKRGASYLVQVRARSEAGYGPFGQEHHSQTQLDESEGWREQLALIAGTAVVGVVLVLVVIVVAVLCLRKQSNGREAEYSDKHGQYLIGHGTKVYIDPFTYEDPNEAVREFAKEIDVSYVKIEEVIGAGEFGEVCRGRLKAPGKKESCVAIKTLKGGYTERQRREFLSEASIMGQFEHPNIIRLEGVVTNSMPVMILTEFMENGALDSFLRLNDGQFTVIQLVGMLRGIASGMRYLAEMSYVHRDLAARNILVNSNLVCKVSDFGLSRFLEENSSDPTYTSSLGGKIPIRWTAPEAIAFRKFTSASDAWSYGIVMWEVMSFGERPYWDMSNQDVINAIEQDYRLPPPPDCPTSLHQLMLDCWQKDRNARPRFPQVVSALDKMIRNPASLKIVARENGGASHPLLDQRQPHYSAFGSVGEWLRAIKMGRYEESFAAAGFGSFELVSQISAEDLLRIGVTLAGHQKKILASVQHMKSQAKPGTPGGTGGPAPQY
The note with it: at 1 µM.

Assay [9] addresses T3, Ephrin type-B receptor 4 (Homo sapiens). The note with it: at 10 µM.
Assay [10] concerns the target Receptor tyrosine-protein kinase erbB-4 (Homo sapiens) (UniProt Q15303). Particulars: at 1 µM.
Assay [11] addresses T4, Ephrin type-A receptor 3 (Homo sapiens) (UniProt P29320).
T4 sequence (whole entry): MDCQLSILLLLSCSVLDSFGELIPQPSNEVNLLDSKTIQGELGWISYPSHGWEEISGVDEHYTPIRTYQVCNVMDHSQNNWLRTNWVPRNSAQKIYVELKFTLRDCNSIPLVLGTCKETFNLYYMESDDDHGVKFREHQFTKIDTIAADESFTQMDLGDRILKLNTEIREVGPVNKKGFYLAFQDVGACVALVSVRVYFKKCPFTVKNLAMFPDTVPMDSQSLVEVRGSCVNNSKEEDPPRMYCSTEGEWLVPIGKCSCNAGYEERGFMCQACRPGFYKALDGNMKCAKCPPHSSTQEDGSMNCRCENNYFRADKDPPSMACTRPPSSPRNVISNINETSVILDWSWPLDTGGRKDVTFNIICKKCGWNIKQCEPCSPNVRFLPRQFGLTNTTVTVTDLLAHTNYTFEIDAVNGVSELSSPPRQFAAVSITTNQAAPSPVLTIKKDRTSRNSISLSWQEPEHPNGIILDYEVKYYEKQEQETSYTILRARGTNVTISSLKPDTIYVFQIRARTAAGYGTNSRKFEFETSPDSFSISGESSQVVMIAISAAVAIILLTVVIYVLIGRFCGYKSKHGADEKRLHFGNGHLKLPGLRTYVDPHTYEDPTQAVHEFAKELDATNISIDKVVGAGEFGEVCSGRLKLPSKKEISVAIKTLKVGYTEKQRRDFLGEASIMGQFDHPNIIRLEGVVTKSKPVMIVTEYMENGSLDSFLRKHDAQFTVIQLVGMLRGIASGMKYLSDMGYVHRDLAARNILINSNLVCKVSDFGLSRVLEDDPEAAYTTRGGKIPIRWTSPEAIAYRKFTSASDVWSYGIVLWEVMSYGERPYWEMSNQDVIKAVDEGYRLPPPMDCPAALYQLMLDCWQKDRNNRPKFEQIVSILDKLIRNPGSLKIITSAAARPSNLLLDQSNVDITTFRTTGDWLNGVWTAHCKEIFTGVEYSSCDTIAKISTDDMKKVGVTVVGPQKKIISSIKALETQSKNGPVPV
The note with it: at 10 µM.

The target in assay [12] is Ephrin type-A receptor 7 (Homo sapiens) (UniProt Q15375). The note with it: at 10 µM.
Assay [13] concerns the target T5, Ephrin type-B receptor 1 (Homo sapiens) (UniProt P54762).
T5 sequence (whole entry): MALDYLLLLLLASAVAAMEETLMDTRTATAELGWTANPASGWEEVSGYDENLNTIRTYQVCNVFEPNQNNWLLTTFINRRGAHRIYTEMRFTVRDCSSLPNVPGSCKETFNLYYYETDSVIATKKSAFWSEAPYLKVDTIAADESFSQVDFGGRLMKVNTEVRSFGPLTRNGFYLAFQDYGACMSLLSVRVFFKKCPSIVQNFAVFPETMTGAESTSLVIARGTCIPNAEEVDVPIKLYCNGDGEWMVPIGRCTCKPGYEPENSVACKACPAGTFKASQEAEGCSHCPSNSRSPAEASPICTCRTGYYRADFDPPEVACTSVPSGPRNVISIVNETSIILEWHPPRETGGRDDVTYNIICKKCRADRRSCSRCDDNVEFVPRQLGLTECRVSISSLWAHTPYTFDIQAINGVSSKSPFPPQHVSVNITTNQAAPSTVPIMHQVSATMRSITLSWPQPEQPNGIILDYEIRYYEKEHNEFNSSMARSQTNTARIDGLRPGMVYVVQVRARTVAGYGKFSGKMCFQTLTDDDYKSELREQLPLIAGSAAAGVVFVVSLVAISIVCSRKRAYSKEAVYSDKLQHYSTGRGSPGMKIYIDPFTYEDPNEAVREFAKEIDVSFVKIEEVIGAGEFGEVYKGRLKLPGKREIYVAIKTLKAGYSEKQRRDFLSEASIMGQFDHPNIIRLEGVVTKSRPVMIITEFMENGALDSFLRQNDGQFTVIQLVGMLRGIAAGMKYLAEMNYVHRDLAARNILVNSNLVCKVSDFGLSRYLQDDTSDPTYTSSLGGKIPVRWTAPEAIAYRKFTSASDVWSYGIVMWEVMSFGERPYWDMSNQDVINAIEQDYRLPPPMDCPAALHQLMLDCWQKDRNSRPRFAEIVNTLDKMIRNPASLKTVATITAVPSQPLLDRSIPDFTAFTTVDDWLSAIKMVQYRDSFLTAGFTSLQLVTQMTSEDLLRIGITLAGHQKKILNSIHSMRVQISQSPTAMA
The note with it: at 1 µM.

The target in assay [14] is T5, Ephrin type-B receptor 1 (Homo sapiens). Particulars: at 10 µM.
Assay [15] has as its target T1, Ephrin type-B receptor 2 (Homo sapiens). The note with it: at 1 µM.
Assay [16] addresses Receptor tyrosine-protein kinase erbB-4 (Homo sapiens) (UniProt Q15303). Particulars: at 10 µM.
The target in assay [17] is Focal adhesion kinase 1 (Homo sapiens) (UniProt Q05397). The note with it: at 1 µM.
Focal adhesion kinase 1 (Homo sapiens), sequence (Q05397 2-1052 limits assumed): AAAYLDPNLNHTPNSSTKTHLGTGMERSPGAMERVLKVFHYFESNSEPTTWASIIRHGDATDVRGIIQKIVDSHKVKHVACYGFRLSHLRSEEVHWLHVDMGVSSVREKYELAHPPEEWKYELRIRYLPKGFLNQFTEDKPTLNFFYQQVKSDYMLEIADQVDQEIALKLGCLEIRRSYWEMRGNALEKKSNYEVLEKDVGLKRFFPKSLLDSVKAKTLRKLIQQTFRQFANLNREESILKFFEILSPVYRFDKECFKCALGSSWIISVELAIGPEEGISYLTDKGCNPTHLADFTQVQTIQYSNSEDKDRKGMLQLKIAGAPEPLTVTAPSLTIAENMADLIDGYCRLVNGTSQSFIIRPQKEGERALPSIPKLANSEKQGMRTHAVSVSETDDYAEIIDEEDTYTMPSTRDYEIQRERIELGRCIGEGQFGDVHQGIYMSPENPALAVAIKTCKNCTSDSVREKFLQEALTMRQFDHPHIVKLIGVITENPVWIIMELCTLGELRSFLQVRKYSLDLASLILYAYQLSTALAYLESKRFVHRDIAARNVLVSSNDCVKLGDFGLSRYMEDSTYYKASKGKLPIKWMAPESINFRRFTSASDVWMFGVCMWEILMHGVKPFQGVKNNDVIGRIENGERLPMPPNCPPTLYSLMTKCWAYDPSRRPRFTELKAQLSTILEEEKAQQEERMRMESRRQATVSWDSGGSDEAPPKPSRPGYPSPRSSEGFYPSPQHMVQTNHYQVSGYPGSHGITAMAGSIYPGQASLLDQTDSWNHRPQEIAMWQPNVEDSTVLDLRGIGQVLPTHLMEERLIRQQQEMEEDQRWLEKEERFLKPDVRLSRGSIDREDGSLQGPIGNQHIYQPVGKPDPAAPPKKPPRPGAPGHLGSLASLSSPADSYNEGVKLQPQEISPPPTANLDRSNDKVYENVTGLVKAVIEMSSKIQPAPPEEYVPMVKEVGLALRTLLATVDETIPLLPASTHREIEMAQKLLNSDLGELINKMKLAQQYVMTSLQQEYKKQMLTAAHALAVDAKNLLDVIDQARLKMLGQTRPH

Receptor tyrosine-protein kinase erbB-4 (Homo sapiens), sequence (Q15303 whole entry): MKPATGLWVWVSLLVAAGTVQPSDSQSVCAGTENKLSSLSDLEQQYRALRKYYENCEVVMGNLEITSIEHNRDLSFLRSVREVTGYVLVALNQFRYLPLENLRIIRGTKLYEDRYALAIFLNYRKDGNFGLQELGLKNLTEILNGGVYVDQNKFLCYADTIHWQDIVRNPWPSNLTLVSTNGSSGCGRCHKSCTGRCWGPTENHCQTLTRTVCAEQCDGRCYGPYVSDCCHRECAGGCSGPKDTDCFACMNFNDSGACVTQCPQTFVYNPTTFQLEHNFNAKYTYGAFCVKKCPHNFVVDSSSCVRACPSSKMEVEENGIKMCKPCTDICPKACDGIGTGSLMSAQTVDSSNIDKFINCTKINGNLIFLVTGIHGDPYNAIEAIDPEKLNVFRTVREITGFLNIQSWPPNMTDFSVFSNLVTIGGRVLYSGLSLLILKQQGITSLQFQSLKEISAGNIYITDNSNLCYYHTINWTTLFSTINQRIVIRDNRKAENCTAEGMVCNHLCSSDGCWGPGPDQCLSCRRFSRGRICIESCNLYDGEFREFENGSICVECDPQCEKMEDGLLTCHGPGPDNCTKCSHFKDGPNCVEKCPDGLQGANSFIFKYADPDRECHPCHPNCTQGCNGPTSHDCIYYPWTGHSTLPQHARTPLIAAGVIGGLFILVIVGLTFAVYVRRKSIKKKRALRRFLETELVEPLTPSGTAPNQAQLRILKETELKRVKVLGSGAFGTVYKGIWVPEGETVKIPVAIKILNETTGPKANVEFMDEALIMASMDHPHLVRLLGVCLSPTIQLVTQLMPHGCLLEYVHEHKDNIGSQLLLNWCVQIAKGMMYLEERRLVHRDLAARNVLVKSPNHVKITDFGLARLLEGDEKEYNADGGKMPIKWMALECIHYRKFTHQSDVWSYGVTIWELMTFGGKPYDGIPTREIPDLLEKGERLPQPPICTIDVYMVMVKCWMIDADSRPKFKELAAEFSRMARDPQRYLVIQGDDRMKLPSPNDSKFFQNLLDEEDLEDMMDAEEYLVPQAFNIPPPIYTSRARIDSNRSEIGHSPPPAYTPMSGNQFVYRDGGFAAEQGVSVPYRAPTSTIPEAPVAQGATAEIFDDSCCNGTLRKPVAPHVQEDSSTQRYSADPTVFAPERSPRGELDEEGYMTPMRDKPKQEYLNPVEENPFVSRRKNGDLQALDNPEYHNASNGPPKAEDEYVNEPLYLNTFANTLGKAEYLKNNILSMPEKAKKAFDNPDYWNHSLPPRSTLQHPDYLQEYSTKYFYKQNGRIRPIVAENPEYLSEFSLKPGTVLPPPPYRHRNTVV
Ephrin type-A receptor 4 (Homo sapiens), sequence (P54764 whole entry): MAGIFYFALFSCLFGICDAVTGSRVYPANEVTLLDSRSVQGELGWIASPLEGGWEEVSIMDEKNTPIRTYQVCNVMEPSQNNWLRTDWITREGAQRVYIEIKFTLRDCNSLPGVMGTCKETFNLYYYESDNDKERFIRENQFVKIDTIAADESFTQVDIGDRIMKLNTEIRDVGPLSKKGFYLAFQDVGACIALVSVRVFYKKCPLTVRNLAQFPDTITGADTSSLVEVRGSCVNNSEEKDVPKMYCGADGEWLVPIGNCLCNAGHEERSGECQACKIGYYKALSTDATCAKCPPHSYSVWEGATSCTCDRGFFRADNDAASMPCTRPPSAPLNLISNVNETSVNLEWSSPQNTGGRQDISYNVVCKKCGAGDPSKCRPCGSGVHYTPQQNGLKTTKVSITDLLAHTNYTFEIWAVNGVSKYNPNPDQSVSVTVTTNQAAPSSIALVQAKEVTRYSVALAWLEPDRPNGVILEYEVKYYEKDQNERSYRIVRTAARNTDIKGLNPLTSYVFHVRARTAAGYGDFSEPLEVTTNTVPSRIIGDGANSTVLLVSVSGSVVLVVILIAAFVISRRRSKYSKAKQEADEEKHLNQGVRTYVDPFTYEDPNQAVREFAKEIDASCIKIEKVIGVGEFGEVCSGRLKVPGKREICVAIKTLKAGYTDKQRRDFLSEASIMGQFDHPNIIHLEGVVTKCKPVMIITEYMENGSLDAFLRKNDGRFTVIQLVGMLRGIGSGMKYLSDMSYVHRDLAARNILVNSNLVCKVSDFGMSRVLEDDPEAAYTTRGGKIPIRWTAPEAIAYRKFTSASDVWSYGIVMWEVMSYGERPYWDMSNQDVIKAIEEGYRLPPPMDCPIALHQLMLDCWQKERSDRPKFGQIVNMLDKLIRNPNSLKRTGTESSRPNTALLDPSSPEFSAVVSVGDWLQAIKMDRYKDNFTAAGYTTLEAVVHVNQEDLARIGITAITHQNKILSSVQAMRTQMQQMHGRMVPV

In the case of `O=C1c2ccccc2-c2nc3nnnn3nc21`, the residual activity was 115% in assay [1]; 102% in assay [2]; 115% in [3]; 124% in [4]; 138% in [5]; 108% (inactive) in assay [6]. The residual activity was determined as 133% in assay [7], 118% in assay [8], 115% in assay [9] and 106% in assay [10].
As for `c1cc(-c2cnn3cc(-c4ccc(OCCN5CCCCC5)cc4)cnc23)ccn1`, the residual activity came to 7% in [11]; 39% in [2]; 51% in assay [12]; 37% in assay [13]; 0% in [14]; 25% in [15]. Also, the residual activity in assay [5] is 0%; in [6], 118% (inactive); in assay [7], 117%; in assay [8], 20%; in assay [9] it was -1%; in assay [10] it was 129%. The residual activity in [16] came out at 100%; in assay [17], 123%.
For the molecule `COc1ccc2c(c1)/C(=C/c1cnc[nH]1)C(=O)N2`, the residual activity was 81% in assay [4]; 59% in assay [14]; 97% in assay [5]; 98% in assay [8]; 77% in assay [9]; 127% in [10]. The residual activity in assay [17] stood at 99%.
